In PubChem BioAssay (NCATS) one finds outcome and Potency data, which are given here for eleven compounds.

Assay [1] in a line: S16 Schwann cell viability assay (CellTiter-Glo assay) (AID 624031).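 Further: cellular ATP luminescence as a viability measure; nearly all actives have a fitted effect of over 70% in size.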 The method in brief: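 Native S16 rat Schwann cells in DMEM/10% FBS without phenol red were incubated overnight, then exposed to compounds for 24 h at 37 °C/5% CO2. Viability was read as ATP luminescence (CellTiter-Glo), normalized to no-cell wells and DMSO (0%).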
Another assay concerns ATS189. Put plainly: qHTS profiling for inhibitors of Plasmodium falciparum proliferation (AID 504749). Further: nearly all actives have a fitted effect of over 60% in size. Further: potency means the concentration at half of the fitted maximal effect. The settings on record: P. falciparum in erythrocytes, SYBR Green DNA, 72 h; series mostly up to 12.8 µM. In a few lines: (§1)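 Three-day growth assay of blood-stage parasites in erythrocytes (0.3% parasitemia, 2.5% hematocrit) at 37 C, 5% CO2, quantified by SYBR Green DNA staining after overnight detergent lysis.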

In a further assay the test system is ATS95. The description is as above. To be noted: P. falciparum in erythrocytes, SYBR Green DNA, 72 h; series mostly up to 12.8 µM. In a few lines: as §1
In a further assay the test system is CP185. The assay is described as above. To be noted: P. falciparum in erythrocytes, SYBR Green DNA, 72 h; series mostly up to 12.8 µM. In a few lines: as §1
The next assay has as its system CP201. Described as above. To be noted: P. falciparum in erythrocytes, SYBR Green DNA, 72 h; series mostly up to 12.8 µM. In a few lines:
as §1

The test system of a further assay is CP203. The description is as above. The settings on record: P. falciparum in erythrocytes, SYBR Green DNA, 72 h; series mostly up to 12.8 µM. In a few lines: as §1
Another assay has as its system CP237. The description is as above. To be noted: P. falciparum in erythrocytes, SYBR Green DNA, 72 h; series mostly up to 12.8 µM. The method in brief: as §1
Another assay relates to CP247. Described as above. To be noted: P. falciparum in erythrocytes, SYBR Green DNA, 72 h; series mostly up to 12.8 µM. In a few lines: as §1
For a further assay, the system named is CP260. The assay is described as above. The settings on record: P. falciparum in erythrocytes, SYBR Green DNA, 72 h; series mostly up to 12.8 µM. In a few lines: as §1
For another assay, the system named is CP262. The assay is described as above. The settings on record: P. falciparum in erythrocytes, SYBR Green DNA, 72 h; series mostly up to 12.8 µM. In a few lines: as §1
For another assay, the system named is CP265. The description is as above. To be noted: P. falciparum in erythrocytes, SYBR Green DNA, 72 h; series mostly up to 12.8 µM. In a few lines:
as §1

Another assay concerns CP266. Described as above. The settings on record: P. falciparum in erythrocytes, SYBR Green DNA, 72 h; series mostly up to 12.8 µM. In a few lines: as §1
In the next assay the test system is CP286. The assay is described as above. To be noted: P. falciparum in erythrocytes, SYBR Green DNA, 72 h; series mostly up to 12.8 µM. In a few lines: as §1
A further assay deals with CP325. Described as above. The settings on record: P. falciparum in erythrocytes, SYBR Green DNA, 72 h; series mostly up to 12.8 µM. In a few lines: as §1
For the next assay, the system named is DIV17. The description is as above. To be noted: P. falciparum in erythrocytes, SYBR Green DNA, 72 h; series mostly up to 12.8 µM. The method in brief: as §1
Another assay deals with DIV30. Described as above. The settings on record: P. falciparum in erythrocytes, SYBR Green DNA, 72 h; series mostly up to 12.8 µM. In a few lines: as §1
Another assay deals with Dd2. The assay is described as above. To be noted: P. falciparum in erythrocytes, SYBR Green DNA, 72 h; series mostly up to 12.8 µM. The method in brief: as §1
In another assay the test system is ICS. The description is as above. The settings on record: P. falciparum in erythrocytes, SYBR Green DNA, 72 h; series mostly up to 12.8 µM. In a few lines:
as §1

The next assay deals with PAD. The description is as above. The settings on record: P. falciparum in erythrocytes, SYBR Green DNA, 72 h; series mostly up to 12.8 µM. The method in brief: as §1
A further assay concerns TAB165. The description is as above. The settings on record: P. falciparum in erythrocytes, SYBR Green DNA, 72 h; series mostly up to 12.8 µM. The method in brief: as §1

Records with an inconclusive call do not appear. Calls of active or inactive are those of the source. The call rests on the fitted dose curve; in most records, active means well fitted curve in the direction sought with a large enough effect; inconclusive means small, poorly fitted or top-dose-only effect, or another doubt; inactive means no such curve, though single readings can be large; an effect the other way counts as inactive or inconclusive.

As to `C1CCN2C[C@@H]3C[C@@H](CN4CCCC[C@H]34)[C@H]2C1`, in assay [1], the compound was classed as inactive. The Potency entry in the assay with ATS189, in the assay with ATS95, in the assay with CP185, in the assay with CP201, in the assay on CP203 and in the assay with CP237 was “inactive” in each case. For the same compound, the Potency result with CP247, in the assay on CP260, in the assay on CP262, with CP265, with CP266 and with CP286 was “inactive” each time. Besides, the Potency result in the assay on CP325, in the assay with DIV17, in the assay on DIV30, in the assay with Dd2, in the assay with ICS and in the assay with PAD was “inactive” throughout. For the same compound, the Potency result in the assay on TAB165 is “inactive”.

Regarding `NCc1ccccc1CC(=O)N[C@@H]1C(=O)N2C(C(=O)O)=C(CSc3nnnn3CC(=O)O)CS[C@@H]12`, the compound was classed as inactive in assay [1]. Further, the Potency entry in the assay on ATS189, in the assay on ATS95, in the assay with CP185, in the assay on CP201, in the assay on CP203 and in the assay with CP237 was “inactive” each time. Further, the Potency entry in the assay with CP247, in the assay with CP260, with CP262, with CP265, in the assay on CP266 and in the assay with CP286 was “inactive” in each case. For the same compound, the Potency entry in the assay on CP325, with DIV17, in the assay on Dd2, with ICS, with PAD and in the assay on TAB165 was “inactive” in each case.

Take `Cc1onc(-c2ccccc2Cl)c1C(=O)N[C@H]1C(=O)N2[C@H]1SC(C)(C)[C@H]2C(=O)O`: in assay [1], the compound was called inactive. For the same compound, the Potency entry in the assay on ATS189, with ATS95, in the assay on CP185, in the assay with CP201, in the assay with CP203 and in the assay on CP237 was “inactive” each time. Further, the Potency result in the assay with CP247, in the assay with CP260, with CP262, with CP265, in the assay on CP286 and in the assay on CP325 was “inactive” throughout. Besides, the Potency entry in the assay on DIV17, in the assay with DIV30, in the assay with Dd2, in the assay on ICS, in the assay on PAD and in the assay on TAB165 was “inactive” in each case.

For `CCN1CCC[C@@H](OC(=O)C(c2ccccc2)c2ccccc2)C1`, in assay [1], the compound was classed as inactive. The Potency result in the assay on ATS95, with CP201, with CP247, in the assay with CP260, with CP262 and with CP266 was “inactive” each time. Besides, the Potency result in the assay on CP286 is “inactive”. In addition, the Potency in the assay with CP237 was 1780 nM (active).

For `CN[C@H]1[C@@H](O)[C@@H](NC)[C@@H]2O[C@@]3(O)C(=O)C[C@@H](C)O[C@H]3O[C@H]2[C@H]1O`, the call in [1] was inactive. Moreover, the Potency result in the assay with ATS189, in the assay on ATS95, in the assay with CP185, in the assay with CP201, in the assay with CP237 and in the assay with CP247 was “inactive” each time. For the same compound, the Potency result with CP260, with CP262, in the assay with CP265, with CP266, with CP286 and with CP325 was “inactive” throughout. Further, the Potency entry with DIV17, with DIV30, with Dd2, in the assay on ICS, with PAD and in the assay with TAB165 was “inactive” throughout.

Regarding `CC(=O)OCC(=O)[C@@]12OC(C)(C)O[C@@H]1C[C@H]1[C@H]3C[C@H](F)C4=CC(=O)C=C[C@@]4(C)[C@]3(F)[C@H](O)C[C@@]12C`, the result in assay [1] was inactive. The Potency result with ATS189, with ATS95, in the assay with CP185, in the assay with CP201, in the assay on CP203 and in the assay with CP237 was “inactive” in each case. In addition, the Potency entry in the assay with CP247, with CP260, with CP262, in the assay with CP265, in the assay on CP266 and in the assay on CP286 was “inactive” in each case. The Potency result in the assay on CP325, in the assay on DIV17, with DIV30, with Dd2, with ICS and with PAD was “inactive” throughout. The Potency entry in the assay on TAB165 was “inactive”.

As for `CC[C@H]1NC(=O)c2cc(S(N)(=O)=O)c(Cl)cc2N1`, the outcome in assay [1] was inactive. For the same compound, the Potency result with ATS189, in the assay with ATS95, with CP185, in the assay with CP201, in the assay on CP203 and with CP237 was “inactive” throughout. The Potency entry in the assay on CP247, in the assay with CP260, with CP262, in the assay on CP265, in the assay with CP266 and in the assay with CP286 was “inactive” throughout. Moreover, the Potency entry with CP325, with DIV17, in the assay on DIV30, with Dd2, with ICS and with PAD was “inactive” in each case. The Potency entry in the assay with TAB165 is “inactive”.

`COc1ccc(OC)c([C@H](O)CNC(=O)CN)c1`: the compound was classed as inactive in assay [1]. Moreover, the Potency result in the assay with ATS189, with ATS95, with CP185, with CP201, in the assay on CP203 and in the assay on CP237 was “inactive” throughout. The Potency entry in the assay on CP247, in the assay on CP260, in the assay on CP262, with CP265, in the assay on CP266 and with CP286 was “inactive” each time. Besides, the Potency entry in the assay on CP325, with DIV17, with DIV30, in the assay with Dd2, with ICS and in the assay on PAD was “inactive” throughout. The Potency entry in the assay with TAB165 is “inactive”.

`CC(=O)O[C@H]1C[C@@]2(C)[C@H](C[C@@H](O)[C@H]3[C@@]4(C)CC[C@@H](O)[C@@H](C)[C@H]4CC[C@@]32C)C1=C(CCC=C(C)C)C(=O)O`: in assay [1], the compound was classed as inactive. The Potency entry in the assay on ATS189, in the assay with ATS95, in the assay with CP185, in the assay with CP201, in the assay on CP203 and in the assay with CP237 was “inactive” each time. Besides, the Potency entry with CP247, with CP260, in the assay on CP262, in the assay with CP265, in the assay with CP266 and in the assay on CP286 was “inactive” in each case. The Potency entry in the assay with CP325, in the assay with DIV30, with Dd2, in the assay with PAD and in the assay with TAB165 was “inactive” each time.

Take `CC(C)(C)NC(=O)[C@@H]1CC[C@@H]2[C@@H]3CC[C@@H]4NC(=O)C=C[C@@]4(C)[C@H]3CC[C@]21C`: the result in assay [1] was inactive. Besides, the Potency entry in the assay on ATS189, in the assay on ATS95, with CP185, with CP201, with CP203 and in the assay with CP237 was “inactive” each time. The Potency entry in the assay on CP247, in the assay on CP260, with CP262, with CP265, in the assay on CP266 and in the assay on CP286 was “inactive” each time. For the same compound, the Potency entry in the assay on CP325, in the assay with DIV17, with DIV30, in the assay with Dd2, in the assay on ICS and in the assay on PAD was “inactive” each time. Besides, the Potency entry with TAB165 is “inactive”.

Regarding `Cc1ncc([N+](=O)[O-])n1C[C@H](O)CCl`, the result in assay [1] was inactive. Besides, the Potency entry with ATS189, with ATS95, in the assay on CP185, with CP201, in the assay with CP203 and in the assay on CP237 was “inactive” in each case. For the same compound, the Potency result in the assay with CP247, in the assay on CP260, with CP262, in the assay on CP265, with CP266 and in the assay with CP286 was “inactive” throughout. Moreover, the Potency result with CP325, with DIV17, with DIV30, with Dd2, in the assay on ICS and in the assay on PAD was “inactive” throughout. Besides, the Potency result with TAB165 is “inactive”.
